Reference: PubChem BioAssay (EPA / NIEHS)
Where “and” joins values, the source holds several entries; their conditions need not be identical. Equal values may be shown once. Some compounds were tested as several samples or in several runs, with calls that do not always agree. Calls of active or inactive are those of the source. Rule for the calls: active = hit-call score of the fitted dose curve at least 0.9, where 1 is the maximum; inactive = score below 0.9.

Assay: BSK_SAg_PBMCCytotoxicity: PBMC Cytotoxicity Assessment in the BioMAP Diversity Plus: SAg Assay (AID 2283093);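 note: fitted both ways against DMSO so a hit may be loss or gain of signal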;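 for AC50: PBMC superantigen activated with SEB plus TSST-1 one hour after compound addition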
Settings: primary human HUVEC with PBMC
Summary of the method: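 PBMC viability by Alamar Blue reduction, fluorescence read at 546/580 nm after 6 h dye exposure. Cells were dosed 1 h before SEB plus TSST-1 activation (20 ng/mL final each), then held 90 h; endothelial/PBMC human co-culture.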

Row | Structure (SMILES) | AC50 | outcome
1 | CCOC(=O)C(O)(c1ccc(Cl)cc1)c1ccc(Cl)cc1 | 33.7 µM (active) | 
2 | O=C(NC(=O)c1cc(F)c(F)cc1Cl)Nc1cc(F)ccc1N1CCC(C(=O)O)CC1 |  | inactive
3 | CCC(=O)O[C@H]1CC[C@H]2[C@@H]3CCC4=CC(=O)CC[C@]4(C)[C@H]3CC[C@]12C | 37.9 µM (active) | 
4 | Cc1cc(O)ccc1Cl |  | inactive
5 | CCOCCOC(C)=O |  | inactive
6 | N#Cc1ccc(N(CC(N)=O)CC(F)(F)F)cc1C(F)(F)F |  | inactive
7 | O=NN(c1ccccc1)c1ccccc1 |  | inactive
8 | O=C(O)C(F)(F)C(F)(F)C(F)(F)C(F)(F)C(F)(F)C(F)(F)C(F)(F)C(F)(F)F |  | inactive
9 | C=CC(=O)NCNC(=O)C=C |  | inactive
10 | Clc1ccc(Cl)cc1 |  | inactive
11 | Cc1ccccc1[N+](=O)[O-] |  | inactive
12 | CC(C)(c1ccccc1)c1ccc(O)cc1 | 31.5 µM (active) | 
13 | CCCCCCCCOC(=O)c1ccccc1C(=O)OCCCCCCCC | 5.6 µM (active) | 
14 | Oc1c(Cl)c(Cl)c(Cl)c(Cl)c1Cl | 8 µM (active) | inactive
15 | CCSC(=O)N(CC)C1CCCCC1 |  | inactive
16 | O=C(O)C(F)(F)C(F)(F)C(F)(F)C(F)(F)C(F)(F)C(F)(F)C(F)(F)C(F)(F)C(F)(F)F | 29.8 µM (active) and 47.3 µM (active) and 51 µM (active) | 

Row | Structure (SMILES) | AC50 | outcome
17 | C1CC2OC2CC1C1CO1 (centres undefined) |  | inactive
18 | c1cc2ccc3cccc4ccc(c1)c2c34 |  | inactive
19 | C[C@]12CCC(=O)C=C1CC[C@@H]1[C@@H]2CC[C@@]2(C)[C@H]1CC[C@]2(C)O |  | inactive
20 | Oc1ccc(Cl)cc1Cl |  | inactive
21 | CN(C)c1nc(=O)n(C2CCCCC2)c(=O)n1C |  | inactive
22 | O=C(NC(=O)c1c(F)cccc1F)Nc1cc(Cl)c(OC(F)(F)C(F)F)c(Cl)c1 |  | inactive
23 | CCCCCCOC(=O)c1ccccc1C(=O)OCCCCCC | 35 µM (active) | 
24 | O=S(=O)(O)C(F)(F)C(F)(F)C(F)(F)C(F)(F)F |  | inactive
25 | Cc1ccc(O)c(C)c1 |  | inactive
26 | CCCCCCCCCC[N+](C)(C)CCCCCCCCCC | 1.77 µM (active) | 
27 | CC1=C2C[C@H]3[C@@H](CC=C4C[C@@H](O)CC[C@@]43C)[C@@H]2CC[C@]12O[C@@H]1C[C@H](C)CN[C@H]1[C@H]2C |  | inactive
28 | c1ccc(-c2ccccc2)cc1 |  | inactive
29 | O=C(N[C@H]1CN2CCC1CC2)c1cc2ccoc2cn1 |  | inactive
30 | CN(C)CCO |  | inactive
31 | ClC1=C(Cl)[C@]2(Cl)[C@@H]3[C@H]4C[C@H]([C@@H]5O[C@H]45)[C@@H]3[C@@]1(Cl)C2(Cl)Cl | 5.53 µM (active) | 
32 | COc1ccc(O)c(C(C)(C)C)c1 | 20 µM (active) | inactive
